“And” between values parts separate entries of the source, which are not always exact repeats. Equal values may be shown once. Inconclusive results are not listed. Entries that show only a call come without a potency. A number with no mark means an inactive call. The source made the active and inactive calls. The call rests on the fitted dose curve; in most records, active means well fitted inhibition curve with a large enough effect in the signal ratio in the repeat runs (not every such curve was filed as active); inconclusive means weak or mixed curves; inactive means flat fitted curve, though single readings scatter; the % refers to the signal ratio.
Potency means the concentration at half of the fitted maximal effect.

Chain of Progesterone receptor (Homo sapiens) (P06401 whole entry, looked up): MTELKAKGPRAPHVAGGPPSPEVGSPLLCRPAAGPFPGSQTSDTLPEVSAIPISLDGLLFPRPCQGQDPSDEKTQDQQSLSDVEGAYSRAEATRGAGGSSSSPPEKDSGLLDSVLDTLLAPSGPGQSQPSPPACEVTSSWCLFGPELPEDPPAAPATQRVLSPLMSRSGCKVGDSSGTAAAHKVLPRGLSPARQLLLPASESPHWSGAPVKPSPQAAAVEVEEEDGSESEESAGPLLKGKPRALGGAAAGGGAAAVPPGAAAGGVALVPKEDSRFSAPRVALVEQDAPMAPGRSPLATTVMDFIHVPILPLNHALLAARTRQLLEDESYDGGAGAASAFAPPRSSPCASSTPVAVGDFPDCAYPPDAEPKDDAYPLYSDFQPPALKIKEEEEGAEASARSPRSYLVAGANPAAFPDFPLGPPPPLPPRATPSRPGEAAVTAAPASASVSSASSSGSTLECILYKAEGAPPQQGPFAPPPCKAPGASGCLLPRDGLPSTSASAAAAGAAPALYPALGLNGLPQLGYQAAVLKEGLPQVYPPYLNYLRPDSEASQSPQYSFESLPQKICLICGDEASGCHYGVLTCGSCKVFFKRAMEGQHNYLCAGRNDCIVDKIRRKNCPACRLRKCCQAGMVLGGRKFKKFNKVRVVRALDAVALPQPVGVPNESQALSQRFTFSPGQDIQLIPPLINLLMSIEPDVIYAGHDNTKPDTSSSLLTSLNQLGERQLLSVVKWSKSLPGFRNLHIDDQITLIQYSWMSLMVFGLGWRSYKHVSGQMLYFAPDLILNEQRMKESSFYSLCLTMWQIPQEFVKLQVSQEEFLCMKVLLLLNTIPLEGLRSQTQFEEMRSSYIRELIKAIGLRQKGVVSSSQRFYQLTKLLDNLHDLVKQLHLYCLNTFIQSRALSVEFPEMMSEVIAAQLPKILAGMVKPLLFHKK

The assay deals with Progesterone receptor (Homo sapiens) (UniProt P06401). In words: qHTS assay to identify small molecule antagonists of the progesterone receptor (PR) signaling pathway (AID 1346795). To be noted: PR-UAS-bla HEK293T, beta-lactamase FRET ratio, 16 h; series mostly up to 92.4 µM. An excerpt:
National Center for Advancing Translational Sciences [NCATS]
NIH Chemical Genomics Center [NCGC]
U.S. Environmental Protection Agency [EPA]
National Institutes of Environmental Health Sciences [NIEHS]
National Toxicology Program [NTP]
U.S. Food and Drug Administration [FDA]
Progesterone receptor (PR), a nuclear hormone receptor, plays an important role in development, metabolic homeostasis and reproduction. […] Endocrine disrupting chemicals (EDCs) and their interactions with steroid hormone receptors like PR causes disruption of normal endocrine function. To identify the compounds that inhibit PR signaling, a PR-UAS-bla GripTite cell line i.e. PR-UAS-bla HEK293T (Invitrogen, Carlsbad, CA, USA) containing a beta-lactamase reporter gene under the control of an Upstream Activator Sequence (UAS) was used to screen Tox21 10K compound library.
Tox21 Assay Protocol Summary:
PR-UAS-bla HEK293T cells were dispensed at 3,000 cells/4 uL of assay medium containing 2% charcoal stripped FBS per well into black wall/clear-bottom 1536-well plates using a Multidrop Combi (ThermoFisher Scientific, Waltham, MA) dispenser. After the assay plates were incubated at a 37C and 5% CO2 for 6 hr, 23 nL of compounds dissolved in DMSO, positive controls or DMSO only was transferred to the assay plate by a Pintool station (Kalypsys, San Diego, CA), followed by addition of 1 uL (1nM as final concentration) of Promegestone (R5020) in assay medium using a BioRAPTR FRD (Flying Reagent Dispenser, Aurora Discovery, San Diego, CA). The plates were incubated at 37C and 5% CO2 for 16 hr. Then 1 uL of LiveBLAzer B/G FRET substrate was added using a FRD. After the plates were incubated at room temperature for 2 hours, fluorescence intensity was measured by an Envision plate reader (PerkinElmer, Shelton, CT).
Take `C1CCC2CCCCC2C1` (stereo not given): the Potency entry was “inactive”.

With `FC(Cl)(Cl)Cl`, the Potency result was “inactive”.

For `c1ccc2c(c1)OCC(C1=NCCN1)O2` (stereo not given), the Potency is 21.1 µM (active).

For `ClCc1ccccc1CCl`, the Potency entry was “inactive”.

Take `Clc1ccc(COC(Cn2ccnc2)c2ccc(Cl)cc2Cl)cc1` (stereo not given): the Potency was 5.31 µM (active).

Consider `O=C1C=CC(=O)c2ccccc21`, for which the Potency entry is “inactive”.

Take `COC(=O)N(C(=O)N1COC2(C(=O)OC)Cc3cc(Cl)ccc3C2=N1)c1ccc(OC(F)(F)F)cc1` (stereo not given): the Potency was 29.8 µM (active).

For the molecule `BrCBr`, the Potency entry was “inactive”.

Regarding `Nc1ccccc1C(=O)OC/C=C/c1ccccc1`, the Potency was 27.4 µM (active).

Regarding `NNC(=O)c1ccccc1`, the Potency result was “inactive”.

In the case of `CC[C@H](C)[C@H]1O[C@]2(C=C[C@@H]1C)C[C@@H]1C[C@@H](C/C=C(\C)[C@@H](O[C@H]3C[C@H](OC)[C@@H](O[C@H]4C[C@H](OC)[C@@H](O)[C@H](C)O4)[C@H](C)O3)[C@@H](C)/C=C/C=C3\CO[C@@H]4[C@H](O)C(C)=C[C@@H](C(=O)O1)[C@]34O)O2`, the Potency is 16.1 µM (active).

Take `CCCCCCCCCCCCCCC(Br)C(=O)O` (stereo not given): the Potency result is “inactive”.

`SCc1ccco1`: the Potency entry was “inactive”.

For the molecule `CN(C)C1CSSSC1`, the Potency result was “inactive”.

`NC(=O)c1ccc(N)nc1`: the Potency entry is “inactive”.

Consider `CCCN(CC)CC1COC2(CCC(C(C)(C)C)CC2)O1` (stereo not given), for which the Potency entry was “inactive”.

With `Nc1ccccc1C(=O)Oc1ccc2ccccc2c1`, the Potency is 30.6 µM (active).

For `ClC1=C(Cl)C2(Cl)C3C(Cl)C(Cl)CC3C1(Cl)C2(Cl)Cl` (stereo not given), the Potency was 4.31 µM (active) and 21.7 µM (active).

In the case of `CC(C)C1CCC(Cc2ccc(Cl)cc2)C1(O)Cn1cncn1` (stereo not given), the Potency is 3.4 µM (active).

On to `O=C(O)c1cc[c]([Hg][Cl])cc1`, for which the Potency was 15.4 µM (active).

With `BrC(Br)Br`, the Potency entry was “inactive”.

Take `CCCCCCCCCCCCCCCCCCn1cc[n+](C)c1`: the Potency is 54.2 µM (active).

`FC(F)(F)c1cccc(C2=CCN(CCc3ccc4ccccc4c3)CC2)c1`: the Potency entry is “inactive”.

Turning to `CCCCCCCCCCCCCN1CC(C)OC(C)C1` (stereo not given), the Potency entry was “inactive”.

As to `COS(=O)(=O)c1ccc(C)cc1`, the Potency entry is “inactive”.

As for `O=[N+]([O-])c1cc(Cl)ccc1Cl`, the Potency result is “inactive”.

Consider `Oc1cccc(-c2ccccc2)c1`, for which the Potency was 30.6 µM (active).

Regarding `N#Cc1ccccc1Cl`, the Potency entry was “inactive”.

In the case of `Brc1c(Br)c(Br)c(Oc2c(Br)c(Br)c(Br)c(Br)c2Br)c(Br)c1Br`, the activity change, negative = inhibition is 0.347% [at 18.9 µM].

As for `Oc1ccccc1Br`, the Potency result is “inactive”.

With `CC(=O)OC1(c2ccccc2)CCN(CCc2ccccc2)CC1`, the Potency entry is “inactive”.

For the molecule `O=C(NC(=O)c1c(F)cccc1F)Nc1cc(Cl)c(OC(F)(F)C(F)F)c(Cl)c1`, the Potency entry was “inactive”.

With `Oc1ccc(C(c2ccc(O)cc2)(C(F)(F)F)C(F)(F)F)cc1`, the Potency was 13.6 µM (active).

With `N#CCc1ccc(Cl)cc1`, the Potency entry is “inactive”.

For the molecule `Clc1ccc(C(c2ccccc2Cl)C(Cl)(Cl)Cl)cc1` (stereo not given), the Potency is 4.51 µM (active).

Turning to `C=COCCCl`, the Potency result was “inactive”.

Regarding `Oc1ccc(I)cc1`, the Potency is 61.1 µM (active).

Consider `N#Cc1ccc(O)cc1`, for which the Potency entry was “inactive”.

With `CC(Cl)CN(C)C` (stereo not given), the Potency entry is “inactive”.

On to `CC(C)CCCCCOC(=O)c1ccccc1C(=O)OCCCCCC(C)C`, for which the Potency entry is “inactive”.

Values taken from PubChem BioAssay (Tox21).
